Data on 21 compounds can be found in PubChem BioAssay.

Unmarked numbers belong to inactive results. For part of these data: Potency and affinity values are given separately. Activity calls are given as the source filed them. Unless noted, how the calls were made is not given here.

A short description of test [1]: antimalarial activity against Dd2 strain (AID 2302;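 active means growth inhibition above 50% at the single 2 µM test dose, taken to imply half-maximal potency below 2 µM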;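 further: 0% = DMSO untreated growth and 100% = chloroquine plus artemisinin killed control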). Particulars: P. falciparum Dd2 in RBCs, LDH growth readout, 72 h; at 2 µM; stronger effect = higher value.
A short description of test [2]: HepG2 cytotoxicity, primary screen, cytotoxicity control for P. falciparum antimalarial project, cell-based, ATP luminescence (AID 2303;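 active means inhibition above 50%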;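 further: 0% = DMSO wells and 100% = digitonin-killed cells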). Particulars: HepG2 viability, 24-48 h, at 10 µM, stronger effect = higher value.
Test [3] addresses L-lactate dehydrogenase (Plasmodium falciparum (isolate CDC / Honduras)) (UniProt Q27743). The test is described as follows: PfLDH activity inhibition – cell lysate, 3D7 strain, counter-screen for P. falciparum growth inhibition project (AID 2304).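 Further: 0% = vehicle and 100% = reference inhibitor.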 Conditions: P. falciparum 3D7 crude extract, LDH APAD/NBT absorbance; at 2 µM; stronger effect = higher value.
Test [4] in a line: inhibition of 3D7 malaria parasite growth – strain 3D7 (AID 2306).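 Further: 0% = DMSO wells and 100% = chloroquine plus artemisinin control wells.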 Conditions: P. falciparum 3D7 erythrocytic growth, LDH absorbance, 72 h; at 2 µM; stronger effect = higher value.
Test [5] concerns the target Calcium-dependent protein kinase 1 (Plasmodium falciparum (isolate 3D7)) (UniProt P62344). Description: PfCDPK1 kinase inhibitors, biochemical, TCAMS library (AID 1159585; cut-off not given, nearly all actives have IC50 up to about 0.98 µM;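 further: inhibitors leave more ATP so luminescence rises with inhibition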). Particulars: recombinant PfCDPK1, Kinase-Glo ATP depletion luminescence.
The target of test [6] is Plasmodium falciparum protein kinase 6 (PK6, PF3D7_1337100) (UniProt Q8IDW1). The test is described as follows: PfPK6 kinase inhibitors, biochemical, TCAMS library (AID 1159586). Conditions: recombinant PfPK6, Kinase-Glo ATP depletion luminescence.
The target of test [7] is Protein kinase 7 (PK7), Plasmodium falciparum 3D7 (PF3D7_0213400) (UniProt Q7YTF7). Description: inhibition of Plasmodium PK7 catalytic activity – biochemical, TCAMS antimalarial set, Kinase-Glo luminescence (AID 1159587). Particulars: recombinant PfPK7, Kinase-Glo ATP depletion luminescence.
In test [8] the target is Calcium-dependent protein kinase 4 (Plasmodium falciparum (isolate 3D7)) (UniProt Q8IBS5). Description: PfCDPK4 kinase inhibitors, biochemical, TCAMS library (AID 1159588; cut-off not given, nearly all actives have IC50 up to about 0.91 µM). Conditions: recombinant PfCDPK4, Kinase-Glo ATP depletion luminescence.
Chain of Calcium-dependent protein kinase 4 (Plasmodium falciparum (isolate 3D7)) (Q8IBS5 whole entry, looked up): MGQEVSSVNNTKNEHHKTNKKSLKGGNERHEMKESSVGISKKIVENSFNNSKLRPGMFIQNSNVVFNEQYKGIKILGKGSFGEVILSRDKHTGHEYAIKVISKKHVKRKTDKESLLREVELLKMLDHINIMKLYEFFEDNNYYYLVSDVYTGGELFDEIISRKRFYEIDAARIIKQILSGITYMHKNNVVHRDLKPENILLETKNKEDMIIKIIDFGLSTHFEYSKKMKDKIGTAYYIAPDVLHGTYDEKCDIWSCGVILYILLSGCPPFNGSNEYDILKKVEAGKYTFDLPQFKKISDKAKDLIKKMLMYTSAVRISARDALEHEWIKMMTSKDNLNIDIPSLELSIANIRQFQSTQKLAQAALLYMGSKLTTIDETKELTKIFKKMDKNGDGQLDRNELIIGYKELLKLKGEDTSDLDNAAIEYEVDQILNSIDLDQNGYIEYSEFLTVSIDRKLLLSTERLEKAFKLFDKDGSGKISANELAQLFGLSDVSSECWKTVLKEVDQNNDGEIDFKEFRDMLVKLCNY

Chain of Protein kinase 7 (PK7), Plasmodium falciparum 3D7 (PF3D7_0213400) (Q7YTF7 1-343): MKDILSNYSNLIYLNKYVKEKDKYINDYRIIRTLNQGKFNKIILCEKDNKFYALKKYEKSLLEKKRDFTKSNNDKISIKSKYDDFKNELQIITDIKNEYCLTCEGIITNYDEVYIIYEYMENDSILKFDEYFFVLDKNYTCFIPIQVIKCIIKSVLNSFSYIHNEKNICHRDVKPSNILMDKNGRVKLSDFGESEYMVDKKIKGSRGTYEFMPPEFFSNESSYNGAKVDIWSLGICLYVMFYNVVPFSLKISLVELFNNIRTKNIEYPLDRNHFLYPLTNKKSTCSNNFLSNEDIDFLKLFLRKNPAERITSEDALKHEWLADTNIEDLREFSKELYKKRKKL
Chain of Calcium-dependent protein kinase 1 (Plasmodium falciparum (isolate 3D7)) (P62344 whole entry, looked up): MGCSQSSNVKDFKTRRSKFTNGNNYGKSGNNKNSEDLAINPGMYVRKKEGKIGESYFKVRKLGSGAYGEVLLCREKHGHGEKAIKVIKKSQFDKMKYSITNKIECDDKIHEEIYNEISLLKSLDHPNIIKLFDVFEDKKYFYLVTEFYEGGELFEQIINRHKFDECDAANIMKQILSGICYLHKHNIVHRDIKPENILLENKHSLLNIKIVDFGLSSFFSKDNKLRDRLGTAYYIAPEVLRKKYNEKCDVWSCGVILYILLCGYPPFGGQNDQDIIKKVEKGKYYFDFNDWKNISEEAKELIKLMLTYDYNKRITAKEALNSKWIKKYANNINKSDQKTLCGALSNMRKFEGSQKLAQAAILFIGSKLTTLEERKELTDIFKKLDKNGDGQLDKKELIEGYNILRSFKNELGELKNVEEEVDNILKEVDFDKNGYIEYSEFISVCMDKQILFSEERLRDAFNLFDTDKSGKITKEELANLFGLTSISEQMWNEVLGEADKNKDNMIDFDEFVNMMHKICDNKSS
Chain of L-lactate dehydrogenase (Plasmodium falciparum (isolate CDC / Honduras)) (Q27743 whole entry, looked up): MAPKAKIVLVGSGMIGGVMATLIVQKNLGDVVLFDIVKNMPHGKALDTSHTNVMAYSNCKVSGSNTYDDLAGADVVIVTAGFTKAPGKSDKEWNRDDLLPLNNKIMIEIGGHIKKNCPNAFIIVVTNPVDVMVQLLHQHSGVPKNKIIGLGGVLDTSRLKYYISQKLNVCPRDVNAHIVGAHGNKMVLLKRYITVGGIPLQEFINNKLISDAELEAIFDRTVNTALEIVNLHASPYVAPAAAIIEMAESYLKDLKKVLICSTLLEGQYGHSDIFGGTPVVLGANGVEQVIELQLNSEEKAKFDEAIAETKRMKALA
Chain of Plasmodium falciparum protein kinase 6 (PK6, PF3D7_1337100) (Q8IDW1 1-305): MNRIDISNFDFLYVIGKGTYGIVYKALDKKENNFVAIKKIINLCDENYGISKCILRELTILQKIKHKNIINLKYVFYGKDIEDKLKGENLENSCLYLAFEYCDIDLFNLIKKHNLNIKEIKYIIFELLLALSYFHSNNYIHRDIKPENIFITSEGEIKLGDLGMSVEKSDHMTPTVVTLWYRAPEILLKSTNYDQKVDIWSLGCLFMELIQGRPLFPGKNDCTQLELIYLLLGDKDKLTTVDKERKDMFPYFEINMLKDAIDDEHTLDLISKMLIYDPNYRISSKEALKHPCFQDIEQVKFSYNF

Take `CCNc1cc(C(=O)N[C@@H](Cc2ccccc2)[C@H](O)CNCc2cccc(-c3cncnc3)c2)cc(N2CCCC2=O)c1`: the growth inhibition in test [1] is 96% (active); in test [4] it was 97% (active). The inhibition in test [2] was 5%; in test [3], 2%. In addition, the outcome in test [5], in test [6], in test [7] and in test [8] was inactive.

As to `O=C(Nc1ccc(N2CCCN(Cc3cccc(F)c3)CC2)cc1)c1cccs1`, the growth inhibition in test [1] and in test [4] was 96% (active) in each case. The inhibition in test [2] was 2%; in test [3], 0%. Besides, the outcome in test [5], in test [6], in test [7] and in test [8] was inactive.

For the compound `COc1cc(C=Cc2ccc3ccccc3n2)cc(Br)c1OCC(=O)N(C)C`, the growth inhibition in test [1] is 87% (active); in test [4], 99% (active). Also, the results for the inhibition in test [2] and in test [3] were 28% and 3%, respectively. The outcome in test [5], in test [6], in test [7] and in test [8] was inactive.

Consider `Cc1cccc2[nH]c(-c3cccc(-c4cccc(NC(=O)c5cnn6cccnc56)c4)c3)nc12`, for which the values for the growth inhibition in test [1] and in test [4] were 17% and 101% (active), respectively. Also, the inhibition is 14% in test [2] and -3% in test [3]. In addition, the result in test [5], in test [6], in test [7] and in test [8] was inactive.

On to `NC1=NC(c2ccccc2)(c2ccccc2)C(=O)N1Cc1ccc(-c2cccnc2)cc1`, for which the results for the growth inhibition in test [1] and in test [4] were 94% (active) and 99% (active), respectively. The inhibition in test [2] is 15%; in test [3], 5%. For the same compound, the result in test [5], in test [6], in test [7] and in test [8] was inactive.

As to `COc1cc(Cc2cnc(N)nc2N)c2ccsc2c1OC`, the growth inhibition in test [1] was 4%; in test [4], 92% (active). Also, the values for the inhibition in test [2] and in test [3] were 5% and 0%, respectively. Further, the outcome in test [5], in test [6], in test [7] and in test [8] was inactive.

`CC(C)(C)c1ccc2oc(=O)n(C3CCN(C(=O)c4ccc([N+](=O)[O-])o4)CC3)c2c1`: the growth inhibition is 87% (active) in test [1] and 94% (active) in test [4]. The inhibition in test [2] is -8%; in test [3] it was -2%. The result in test [5], in test [6], in test [7] and in test [8] was inactive.

As for `Cc1cc(NCCc2ccc(O)cc2)nc(NCC(c2ccccc2)c2ccccc2)n1`, the growth inhibition in test [1] was 77% (active); in test [4], 102% (active). Moreover, the inhibition in test [2] is 22%; in test [3], 1%. In addition, the outcome in test [5], in test [6], in test [7] and in test [8] was inactive.

Take `NC(N)=Nc1nc(-c2ccc(NC(=O)Nc3cccc(-c4csc(N=C(N)N)n4)c3)cc2)cs1`: the growth inhibition is 80% (active) in test [1] and 94% (active) in test [4]. The figures for the inhibition in test [2] and in test [3] were -9% and 3%, respectively. Besides, the outcome in test [5], in test [6], in test [7] and in test [8] was inactive.

For the compound `Cc1cc(CNCC2CCC(CNCCCc3ccccc3)CC2)ccc1O` (stereo not drawn), the growth inhibition in test [1] is 0%; in test [4], 101% (active). Further, the values for the inhibition in test [2] and in test [3] were 25% and 7%, respectively. In addition, the result in test [5], in test [6], in test [7] and in test [8] was inactive.

For the compound `Cc1cc(N2CCCC2)nc(Nc2ccc(NC(=O)Cc3ccccc3)cc2)n1`, the values for the growth inhibition in test [1] and in test [4] were 72% (active) and 102% (active), respectively. For the same compound, the results for the inhibition in test [2] and in test [3] were 71% (active) and -4%, respectively. For the same compound, the result in test [5], in test [6], in test [7] and in test [8] was inactive.

For `O=C(Nc1ccc(Oc2ccccc2)cc1)N(CCN1CCCC1)Cc1ccc(-c2ccc(CN3CCNCC3)cc2)cc1`, the growth inhibition is 90% (active) in test [1] and 88% (active) in test [4]. In addition, the inhibition in test [2] is 48%; in test [3] it was -2%. The result in test [5], in test [6], in test [7] and in test [8] was inactive.

`Cc1ccc2c(c1)NC[C@@]21CCN(C[C@@H](O)C2CCN(c3ccnc(Cl)c3)CC2)C[C@@H]1C`: the growth inhibition was 69% (active) in test [1] and 87% (active) in test [4]. Also, the inhibition in test [2] is 46%; in test [3] it was -5%. Besides, the result in test [5], in test [6], in test [7] and in test [8] was inactive.

Regarding `O=C(Nc1cccc(CN2CCCN(Cc3cccc(Cl)c3)CC2)c1)c1ccc(Br)cc1`, the growth inhibition in test [1] was 16%; in test [4], 92% (active). The inhibition was 38% in test [2] and 1% in test [3]. Besides, the outcome in test [5], in test [6], in test [7] and in test [8] was inactive.

In the case of `O=C(CCOc1ccccc1)NCC1CCCO1` (stereo not drawn), the growth inhibition in test [1] is -11%; in test [4], 92% (active). For the same compound, the inhibition was -10% in test [2] and -3% in test [3]. Besides, the outcome in test [5], in test [6], in test [7] and in test [8] was inactive.

With `N#CC1(c2ccccc2)CCN(c2nc(NCCCN3CCCC3=O)nc(N3CCCC4CCCCC43)n2)CC1` (stereo not drawn), the growth inhibition in test [1] is 92% (active); in test [4] it was 95% (active). Besides, the figures for the inhibition in test [2] and in test [3] were -2% and 3%, respectively. Besides, the result in test [5], in test [6], in test [7] and in test [8] was inactive.

`Cc1cc(N[C@@H](CC(C)C)C(=O)NCCOc2ccccc2)nc(NCCc2ccc(F)cc2)n1`: the values for the growth inhibition in test [1] and in test [4] were 54% (active) and 95% (active), respectively. Moreover, the inhibition in test [2] is 25%; in test [3], 1%. The outcome in test [5], in test [6], in test [7] and in test [8] was inactive.

As for `Cc1ccc(Nc2ccnc(Nc3ccc(C)c(F)c3)n2)cc1O`, the growth inhibition in test [1] is 27%; in test [4], 100% (active). The inhibition is 4% in test [2] and -4% in test [3]. Moreover, the outcome in test [5], in test [6], in test [7] and in test [8] was inactive.

Consider `Cc1nnsc1C(=O)Nc1ccc(-c2cccc(-c3nc4c(C)cccc4[nH]3)c2)cc1`, for which the figures for the growth inhibition in test [1] and in test [4] were 47% and 98% (active), respectively. Moreover, the inhibition in test [2] is 23%; in test [3], 4%. Besides, the outcome in test [5], in test [6], in test [7] and in test [8] was inactive.

As for `O=C(/C=C/c1ccc([N+](=O)[O-])cc1)N1CCC(NS(=O)(=O)c2ccc(Br)cc2)CC1`, the growth inhibition in test [1] is 5%; in test [4] it was 93% (active). Further, the inhibition is 0% in test [2] and -4% in test [3]. Also, the result in test [5], in test [6], in test [7] and in test [8] was inactive.

`CN(C)c1ccc(CN2CCC(NC(=O)c3ccc(-c4ccc(N(C)C)cc4)s3)CC2)cc1`: the growth inhibition in test [1] was 21%; in test [4] it was 93% (active). Further, the figures for the inhibition in test [2] and in test [3] were 24% and -2%, respectively. The result in test [5], in test [6], in test [7] and in test [8] was inactive.
